Nrf2 ARE act = activates Nrf2 signaling. Potency, µM (highest dose often 46.1 µM), usual class: activators. AREc32 ARE-luciferase reporter (MCF7-derived line), luminescence, 24 h. 410,000 compounds, 0.31% hits; note: nearly all actives have a fitted effect of over 65% in size
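Luminescent ARE reporter assay in AREc32_Fluc cells: overnight plating at 37 deg C, 24 hr compound incubation, Steady-Glo added, 30 min RT before reading.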
Nrf2 block = Nrf2 pathway inhibition. A549 ARE-Fluc reporter, luciferase luminescence, 18-24 h. 360,000 compounds, 2.1% hits. Potency, µM (highest dose often 46 µM), usual class: inhibitors. AID 504444; note: nearly all actives have a fitted effect of over 60% in size
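Nrf2 activity is the BugLite luminescence, read 15 min after reagent at room temperature, following CellTiter-Fluor cytotoxicity readout (30 min, 37C). Compound titrations were applied for 18-24 h to 5000 A549 ARE_Fluc cells/well in 5% FBS OPTI-MEM.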
ELG1 DNA repair = blocks ELG1-dependent DNA repair in HEK293T cells | HEK293T ELG1-luciferase reporter, luminescence, 16 h; DNA damage induced by 5-fluorouridine | Potency, µM (highest dose often 46.1 µM), usual class: inhibitors | 330,000 compounds, 2.3% hits; note: nearly all actives have a fitted effect of over 55% in size
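In this reporter screen, reduction of luminescence relative to DMSO vehicle indicated activity. Compounds and 5-fluorouridine were added together to 2,000 cells per well, incubated for 16 hr at 37 °C, then developed with ONE-Glo.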
A549 viability = A549 cytotoxicity, counter-screen for Nrf2 inhibitors | A549 ARE-Fluc cells, CellTiter-Fluor viability, 18-24 h | Potency, µM (highest dose often 46 µM), actives largely listed as inhibitors | 390,000 compounds, 0.16% hits
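A549 ARE-Fluc cells in 5% FBS OPTI-MEM, 5000 cells/well, rested 2 h then exposed to compounds in concentration-response for 18-24 h at 37 °C. Viability by CellTiter-Fluor fluorescence (Ex 405/Em 525) after 30 min; luciferase luminescence (BugLite, 15 min, RT) read afterwards.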
ELG1 Luc conf = human ELG1 repair inhibition, luciferase-tagged ELG1 confirmation; HEK293T ELG1-luciferase levels, luminescence; cells co-treated with 5-fluorouridine; 670 compounds, 68% hits; Potency, µM (top dose mostly 46.1 µM), actives largely listed as inhibitors; shares compounds with ELG1 DNA repair; AID 624248; note: nearly all actives have a fitted effect of over 55% in size
ELG1-Luc MMS = MMS-stimulated human ELG1 repair inhibition, confirmed; shares compounds with ELG1 DNA repair; 670 compounds, 53% hits; HEK293T luciferase-tagged ELG1 level, MMS stimulated; Potency, µM (series often up to 46.1 µM), actives largely listed as inhibitors; note: nearly all actives have a fitted effect of over 60% in size
ELG1 5-FU = confirmation of ELG1 repair inhibitors: viability with 5FU; shares compounds with ELG1 DNA repair; cell viability with 5-FU, ELG1-dependent repair; Potency, µM (top dose mostly 46.1 µM), most hits filed as cytotoxic; 670 tested, under 10 active;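 note: ELG1-luc HEK293T cells cotreated with 5-fluorouridine at 10 µM final; viability measured 16 h after compound addition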
ELG1 MMS cell = confirmation of ELG1 repair inhibitors: viability with MMS. shares compounds with ELG1 DNA repair. Cell viability with MMS, ELG1-dependent DNA repair. Potency, µM (top dose mostly 46.1 µM), usual class: cytotoxic. 670 compounds, 33% hits. AID 624251;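 note: ELG1-luc HEK293T cells co-treated with 10 µM MMS; viability read 16 h after compound addition; nearly all actives have a fitted effect of over 60% in size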
ELG1 unstim viab = counter-screen for ELG1 repair inhibitors: unstimulated cell viability | AID 624252 | 900 compounds, 8% hits | cell viability counter-screen, unstimulated, luminescence | Potency, µM (highest dose often 45.9 µM), actives largely listed as cytotoxic | shares compounds with ELG1 DNA repair;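 note: compound exposure lasted 16 hours before reading; nearly all actives have a fitted effect of over 55% in size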
Of the large screens only hits and unclear results are named; the others gave an inactive call (follow-up assays come after a bar, where shown). Compounds with a hit are over-represented: about 3.7% of the library has one in this group of screens. Calls come from the whole dose curve; as a rule, active = well fitted curve in the direction sought with a large enough effect; inconclusive = small, poorly fitted or top-dose-only effect, or another doubt; inactive = no such curve, though single readings can be large; an effect the other way counts as inactive or inconclusive.

COc1ccc(-n2nc3c(N4CCCC(C(=O)NCc5cccc(F)c5)C4)nnc(C)c3c2C)cc1 (configuration not stated)	A549 viability inconclusive (no result: ELG1 DNA repair)
CN(C)Cc1c(O)ccc2c(=O)c(-c3ccccc3Cl)c(C(F)(F)F)oc12	none
C=CC[C@@H](CC(=O)NCCO)C(=O)NC[C@H](OC(=O)[C@@H](CC=C)Cc1ccc(F)cc1)c1ccccc1	ELG1 DNA repair 3.3µM | ELG1 Luc conf inconclusive | ELG1-Luc MMS 14µM | ELG1 5-FU inconclusive | ELG1 MMS cell inactive | ELG1 unstim viab inactive
C[C@H](CO)N1C[C@H](C)[C@@H](CN(C)C(=O)Nc2ccc(C(F)(F)F)cc2)Oc2c(NC(=O)Cc3ccccc3)cccc2C1=O	ELG1 DNA repair inconclusive | ELG1 Luc conf 2.5µM | ELG1-Luc MMS inactive | ELG1 5-FU inconclusive | ELG1 MMS cell inactive | ELG1 unstim viab inactive
NC(=O)c1ccc(N2CCN(S(=O)(=O)c3ccccc3)CC2)c([N+](=O)[O-])c1	Nrf2 block inconclusive, ELG1 DNA repair 1.64µM, A549 viability inconclusive | ELG1 Luc conf inconclusive | ELG1-Luc MMS 0.705µM | ELG1 5-FU inactive | ELG1 MMS cell 0.791µM | ELG1 unstim viab inactive
CC(=O)Nc1ccc(S(=O)(=O)N(C)CC(=O)Nc2cccc(S(=O)(=O)N3CCCC3)c2)cc1	Nrf2 block inconclusive
COc1ccccc1NC(=O)CSc1nnc(-c2ccccc2)o1	Nrf2 block inconclusive, ELG1 DNA repair inconclusive | ELG1 unstim viab inconclusive
COCCCNc1nc(N)c([N+](=O)[O-])c(Nc2cc(OC)ccc2OC)n1	ELG1 DNA repair 1.8µM | ELG1 Luc conf 1.1µM | ELG1-Luc MMS inconclusive | ELG1 5-FU inconclusive | ELG1 MMS cell inactive | ELG1 unstim viab inactive
COc1ccc(Br)cc1S(=O)(=O)N1CCN(S(=O)(=O)c2ccc3c(c2)OCCO3)CC1	Nrf2 block inconclusive (no result: Nrf2 ARE act, ELG1 DNA repair)
O=C(N/N=C/c1ccccn1)c1ccc(Cl)cc1	Nrf2 block inconclusive, ELG1 DNA repair inconclusive, A549 viability inconclusive
CCN(CC)S(=O)(=O)c1cccc(-n2c(O)c(C=Nc3ccccc3C(=O)O)c3ccccc3c2=O)c1	Nrf2 block inconclusive, ELG1 DNA repair 5.8µM, A549 viability inconclusive | ELG1 Luc conf 0.35µM | ELG1-Luc MMS 0.35µM | ELG1 5-FU inactive | ELG1 MMS cell 0.4µM | ELG1 unstim viab 0.44µM
CCc1nc(CN2CCN(c3ccc(C(F)(F)F)cn3)CC2)c(C)[nH]1	Nrf2 block inconclusive, ELG1 DNA repair inconclusive | ELG1 Luc conf inconclusive | ELG1-Luc MMS 3.1µM | ELG1 5-FU inactive | ELG1 MMS cell 4.4µM | ELG1 unstim viab inconclusive
Cn1c2ccccc2c(=O)c2cc(NCCCN3CCOCC3)ccc21	Nrf2 block inconclusive, ELG1 DNA repair inconclusive | ELG1 unstim viab inactive
Cc1ccc(C(=O)Nc2cccc3[nH]c(C(F)(F)F)nc23)cc1	Nrf2 block inconclusive, ELG1 DNA repair inconclusive | ELG1 Luc conf 15.8µM | ELG1-Luc MMS 7.91µM | ELG1 5-FU inactive | ELG1 MMS cell 8.88µM | ELG1 unstim viab inconclusive
COc1cc(OC)cc(-c2cc3cc4c(cc3cn2)OCO4)c1	Nrf2 block inconclusive, ELG1 DNA repair inconclusive | ELG1 unstim viab inconclusive
O=C(CCCN1C(=O)/C(=C/c2cccc(Br)c2)SC1=S)Nc1ccccn1	Nrf2 block inconclusive, ELG1 DNA repair inconclusive, A549 viability inconclusive
COc1ccc(Cc2nc3ccc(C(=O)N(C)Cc4nccs4)cc3o2)cc1OC	ELG1 DNA repair 4.1µM | ELG1 Luc conf inconclusive | ELG1-Luc MMS 2.2µM | ELG1 5-FU inactive | ELG1 MMS cell 7.9µM | ELG1 unstim viab inconclusive

Screening results as filed in PubChem BioAssay.
